# Experimental data from the supplement of paper PMC8728848.
# The sample as a whole holds a higher share of the strongest signals than the screen did.
# Assays:
# Experiment in all cases: glycan array binding signal (z-score within array); higher = stronger binding
# Details in all cases: glycan notation: IUPAC condensed, linker removed
# [1] = target: Glc(a1-2)Glc(a1-2)Glc(a1-2)Glc(a1-2)Glc(a1-2)Glc(a1-2)Glc(a1-2)Glc(a1-2)Glc
# Outline: (§1)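 Columns mapping to the same glycan were averaged after glycan names were converted to IUPAC-condensed notation. The data come from 3228 arrays in the Consortium for Functional Glycomics database, limited to those with an available protein sequence. Binding is reported as a within-array Z-score averaged across arrays of one protein sequence and across linkers.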
# [2] = target: Glc(a1-3)Glc(a1-3)Glc(a1-3)Glc(a1-3)Glc(a1-3)Glc(a1-3)Glc(a1-3)Glc(a1-3)Glc(a1-3)Glc(a1-3)Glc(a1-3)Glc
# Outline: as §1
# [3] = target: Glc(a1-4)Glc(a1-4)Glc(a1-4)Glc
# Outline: as §1
# [4] = target: Glc(a1-4)Glc(a1-4)Glc(a1-4)Glc(a1-4)Glc(a1-4)Glc
# Outline: as §1
# [5] = target: Glc(a1-4)Glc(a1-4)Glc(a1-4)Glc(a1-4)Glc(a1-4)Glc(a1-4)Glc(a1-4)Glc
# Outline: as §1
# [6] = target: Glc(a1-4)Glc(a1-4)Glc(a1-4)Glc(a1-4)Glc(a1-4)Glc(a1-4)Glc(a1-4)Glc(a1-4)Glc(a1-4)Glc(a1-4)Glc(a1-4)Glc
# Outline: as §1
# [7] = target: Glc(b1-3)Glc(b1-3)Glc(b1-3)Glc(b1-3)Glc(b1-3)Glc
# Outline: as §1
# [8] = target: Glc(b1-3)Glc(b1-3)Glc(b1-3)Glc(b1-3)Glc(b1-3)Glc(b1-3)Glc(b1-3)Glc
# Outline: as §1
# [9] = target: Glc(b1-4)Glc(b1-4)Glc
# Outline: as §1
# [10] = target: Glc(b1-4)Glc(b1-4)Glc(b1-4)Glc(b1-4)Glc(b1-4)Glc(b1-4)Glc(b1-4)Glc(b1-4)Glc
# Outline: as §1
# [11] = target: Glc(b1-6)Glc(b1-6)Glc(b1-6)Glc(b1-6)Glc(b1-6)Glc(b1-6)Glc(b1-6)Glc(b1-6)Glc(b1-6)Glc
# Outline: as §1
# [12] = target: Gal(b1-3)[GlcNAc(b1-6)]GalNAc
# Outline: as §1
# [13] = target: Gal(b1-4)GlcNAc(b1-3)Gal(b1-4)GlcNAc(b1-3)Gal(b1-4)GlcNAc
# Outline: as §1
# [14] = target: Gal3S(b1-4)Glc
# Outline: as §1
# [15] = target: Gal6S(b1-4)Glc
# Outline: as §1
# [16] = target: Glc(a1-4)Glc
# Outline: as §1
# [17] = target: Glc(b1-6)Glc
# Outline: as §1
# [18] = target: GlcNAc(b1-2)Gal(b1-3)GalNAc
# Outline: as §1
# [19] = target: Man(a1-2)Man(a1-3)Man
# Outline: as §1
# [20] = target: Man(a1-2)Man(a1-3)[Man(a1-2)Man(a1-6)]Man
# Outline: as §1
# [21] = target: Neu5Ac(a2-3)Gal(b1-3)[Neu5Ac(a2-3)Gal(b1-4)]GlcNAc
# Outline: as §1
# [22] = target: Neu5Ac(a2-3)[GalNAc(b1-4)]Gal(b1-4)GlcNAc
# Outline: as §1
# [23] = target: Neu5Ac(a2-3)[Neu5Ac(a2-6)]GalNAc
# Outline: as §1
# [24] = target: Glc(a1-3)Glc(a1-3)Glc(a1-3)Glc(a1-3)Glc
# Outline: as §1
# [25] = target: Glc(b1-2)Glc(b1-2)Glc(b1-2)Glc
# Outline: as §1
# [26] = target: Glc(b1-2)Glc(b1-2)Glc(b1-2)Glc(b1-2)Glc(b1-2)Glc(b1-2)Glc(b1-2)Glc(b1-2)Glc
# Outline: as §1
# [27] = target: Glc(b1-3)Glc(b1-3)Glc(b1-3)Glc(b1-3)Glc(b1-3)Glc(b1-3)Glc(b1-3)Glc(b1-3)Glc(b1-3)Glc(b1-3)Glc(b1-3)Glc
# Outline: as §1
# [28] = target: Glc(b1-3)Glc(b1-3)Glc(b1-3)Glc(b1-3)Glc(b1-3)Glc(b1-3)Glc(b1-3)Glc(b1-3)Glc(b1-3)Glc(b1-3)Glc(b1-3)Glc(b1-3)Glc
# Outline: as §1
# [29] = target: Glc(b1-3)Glc(b1-3)[Glc(b1-6)]Glc(b1-3)Glc(b1-3)Glc(b1-3)Glc(b1-3)Glc(b1-3)Glc(b1-3)Glc
# Outline: as §1
# [30] = target: Glc(b1-4)Glc(b1-4)Glc(b1-4)Glc(b1-4)Glc(b1-4)Glc(b1-4)Glc(b1-4)Glc
# Outline: as §1
# [31] = target: Glc(b1-6)Glc(b1-6)Glc(b1-6)Glc
# Outline: as §1
# [32] = target: Xyl(b1-4)Xyl(b1-4)Xyl(b1-4)Xyl(b1-4)Xyl(b1-4)Xyl
# Outline: as §1
binder,measurement,setting,value
"Pul13 (Thermotoga maritima), O33840 (protein) ETTIVVHYHRYDGKYDGWNLWIWPVEPVSQEGKAYQFTGEDDFGKVAVVKLPMDLTKVGIIVRLNEWQAKDVAKDRFIEIKDGKAEVWILQGVEEIFYEKP",glycan array binding signal (z-score),[1],-0.351
same,glycan array binding signal (z-score),[2],-0.3
same,glycan array binding signal (z-score),[3],2.43
same,glycan array binding signal (z-score),[4],3.61
same,glycan array binding signal (z-score),[5],4.12
same,glycan array binding signal (z-score),[6],3.44
same,glycan array binding signal (z-score),[7],-0.351
same,glycan array binding signal (z-score),[8],-0.351
same,glycan array binding signal (z-score),[9],-0.351
same,glycan array binding signal (z-score),[10],-0.351
same,glycan array binding signal (z-score),[11],-0.351
"Hip/Pap (Homo sapiens), Q06141 (protein) MLPPMALPSVSWMLLSCLMLLSQVQGEEPQRELPSARIRCPKGSKAYGSHCYALFLSPKSWTDADLACQKRPSGNLVSVLSGAEGSFVSSLVKSIGNSYSYVWIGLHDPTQGTEPNGEGWEWSSSDVMNYFAWERNPSTISSPGHCASLSRSTAFLRWKDYNCNVRLPYVCKFTD",glycan array binding signal (z-score),[12],-0.159
same,glycan array binding signal (z-score),[13],-0.173
same,glycan array binding signal (z-score),[14],0.278
same,glycan array binding signal (z-score),[15],-0.162
same,glycan array binding signal (z-score),[16],0.806
same,glycan array binding signal (z-score),[17],0.091
same,glycan array binding signal (z-score),[18],-0.099
same,glycan array binding signal (z-score),[19],-0.027
same,glycan array binding signal (z-score),[20],0.58
same,glycan array binding signal (z-score),[21],0.71
same,glycan array binding signal (z-score),[22],-0.173
same,glycan array binding signal (z-score),[23],-0.168
"laminarinase (Bacillus halodurans), Q9KBL8 (protein) EETIELEGEVIPARLLSTKVKALNYDDYHNVLIDRCVEGGESIRGLGDGSWIAFHDINLEQPTNLLTVRAANENKQAVLEIRADRVDGPLVSQSVIPPTGGLQAWTTVTAQVNGETSEIRDLYLVFKGEFQLSWFSFS",glycan array binding signal (z-score),[24],-0.688
same,glycan array binding signal (z-score),[2],-0.654
same,glycan array binding signal (z-score),[25],0.121
same,glycan array binding signal (z-score),[26],2.57
same,glycan array binding signal (z-score),[27],2.38
same,glycan array binding signal (z-score),[28],2.46
same,glycan array binding signal (z-score),[29],2.85
same,glycan array binding signal (z-score),[9],-0.573
same,glycan array binding signal (z-score),[30],-0.428
same,glycan array binding signal (z-score),[31],-0.324
same,glycan array binding signal (z-score),[32],-0.466
